LMP1 NFkB inh = inhibitors of Epstein-Barr LMP1-induced NF-kappaB reporter | LMP1-induced NF-kappaB luciferase reporter cells, luminescence | inhibition, % at 12.5 µM | hit rate 0.69% among 350,000 | AID 504558; in the data active = inhibition above about 41%; inconclusive = no clear call, values can overlap the other calls;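 note: 0% = neutral control wells and 100% = reference inhibitor control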
LGR2 antag = blocks bursicon-induced cAMP signaling via Drosophila LGR2; inhibition, % at 9.99 µM; hit rate 0.35% among 380,000; HEK293 LGR2, CRE-luciferase, bursicon-stimulated, 4 h; AID 720647;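 active = drop in luminescence signal, shown as inhibition above about 50% in the replicate tests, limit read from the data, passing the limit was not always enough; inconclusive = probably only some replicates passing the limit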;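 note: agonist challenge used bursicon conditioned medium at about half maximal strength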
TWEAK Fn14 block = TWEAK-Fn14 signaling inhibition; inhibition, % at 10 µM; AID 1159606; hit rate 2% among 360,000; TWEAK-stimulated Fn14 reporter cells, luciferase luminescence, 8 h; in the data active = inhibition above about 50%
HSP90 refold inh = blocks HSP90-mediated luciferase refolding in reticulocyte lysate. hit rate 0.91% among 290,000. AID 1789. inhibition, % at 5.6 µM. Rabbit reticulocyte lysate, luciferase refolding luminescence, 3 h;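 active = inhibition above the screen-wide mean plus 3 SD, computed separately per campaign, cut at about 16% in these data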;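 note: 0% = DMSO wells and 100% = 60 µM geldanamycin wells; inhibitors lower the luminescence because luciferase stays unfolded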
aDG glyco up = increases alpha dystroglycan glycosylation; Pro5-aDG cells, alpha-DG glycosylation AlphaScreen (IIH6); 0% Pro5, 100% B10-LARGE cell signal; AID 624168; activation, % at 10 µM; hit rate 0.22% among 360,000;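 active = activation of at least 8% versus controls, or a plate z-score of at least 8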;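 note: Pro5 are CHO cells carrying HIG-tagged alpha-DG that lacks glycosylation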
TROY signal inh = inhibitors of TROY-dependent NF-kB signaling. inhibition, % at 10 µM. Q293 LMP1-TROYcd NF-kB luciferase reporter, 4 h. AID 1347056. hit rate 0.98% among 360,000;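 active = compounds whose plate-normalised and pattern-corrected inhibition of the luciferase reporter signal at the single screening dose is 50% or more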
Starred values were filed as active, the others as inactive; u = inconclusive; x = not tested or not shown; ! = not confirmed by another sample. Most compounds without a hit are left out; they make up all but 2.6% or so of the library.

SMILES	LMP1 NFkB inh	LGR2 antag	TWEAK Fn14 block	HSP90 refold inh	aDG glyco up	TROY signal inh
COc1cccc(-c2cnc(C(O)c3ccc(C)cc3)[nH]2)c1 (stereo not drawn)	x	-39.0	3.1	x	0.4	-35.3
COc1ccc(N=C(C)C2C(=O)c3ccccc3C2=O)cc1	x	x	64.2*	x	-0.1	15.5
CO[C@@H]1CN(C)C(=O)c2ccc(NC(=O)c3ccccc3)cc2OC[C@@H](C)N(C(=O)C2CC2)C[C@@H]1C	x	8.4	x	x	x	x
CC1(C)CC(=O)C2=C(C1)Oc1nc3ccccc3cc1C2C(C#N)C#N (stereo not drawn)	6.1	x	68.6*	1.2	0.0	12.4
COC(=O)c1ccc(NC(=O)Nc2ccc([N+](=O)[O-])cc2)cc1	-0.3	13.0	20.2	-1.3	-0.2	50.1*
Nc1c(S(=O)(=O)c2cccs2)c2nc3ccccc3nc2n1CCc1ccccc1	x	x	x	5.9	x	x
N#Cc1ccc(-c2ccc(OCC(O)Cn3nnc4ccccc43)cc2)cc1 (stereo not drawn)	5.9	x	37.2	-0.1	5.2	51.6*
CCOC(=O)C1=C(CC)Nc2ccccc2N=C1NC(=O)Nc1ccc(Cl)c(Cl)c1	38.9	32.1	72.9*	0.1	0.3	53.3*
O=[N+]([O-])c1ccc2c(c1)nc1n2CCN(CC2CCCO2)C1 (stereo not drawn)	-9.5	2.7	1.7	-1.7	-0.4	-10.0
CCCCOCCCNc1ncnc2c1[nH]c1ccccc12	15.0	x	59.5*	7.9	5.6	38.4
C[C@@H]1CCCCO[C@@H](CN(C)Cc2ccc(C(=O)O)cc2)[C@@H](C)CN([C@@H](C)CO)C(=O)c2cc(NC(=O)c3ccncc3)ccc2O1	x	-1.2	x	x	x	x
COCCNC(=O)Cn1nc(-c2ccccc2F)ccc1=O	-7.3	3.6	50.6*	1.7	0.0	6.2
COC(=O)[C@@H]1[C@@H](CO)[C@@H]2Cn3c(cccc3=O)[C@@H]2N1C(=O)C1CCCCC1	x	-7.1	x	x	x	x
C[C@@H]1CCCCO[C@H](CN(C)C(=O)Nc2ccc(F)cc2)[C@H](C)CN([C@H](C)CO)C(=O)c2cc(NS(=O)(=O)c3ccc(F)cc3)ccc2O1	x	-3.2	x	x	x	x
Cc1ccc(N2C(=O)c3ccccc3C2Nc2cccnc2)nc1 (stereo not drawn)	81.4*	49.8	9.6	2.0	-0.2	-13.3
COc1cc2ccccc2cc1C(=O)O	-3.7	x	-11.7	0.8	-0.2	-16.3
O=C(CC(Nc1ccccc1)C(=O)O)c1ccccc1 (stereo not drawn)	-49.2	x	5.5	x	0.1	-24.9
O=C(NNC(=O)c1ccc([N+](=O)[O-])o1)c1ccccc1	-0.4	x	5.9	-2.4	1.1	-0.1
CC1(C(=O)N2CCN(c3ccccc3)CC2)CC1(Cl)Cl (stereo not drawn)	6.7	-2.2	-7.0	-1.9	-0.3	-18.7
Oc1nc(Nc2cccc(Cl)c2)sc1/C=C1\C=Nc2ccccc21	-24.7	4.5	53.3*	2.5	0.3	83.3*
C[C@H](CO)N1C[C@H](C)[C@@H](CN(C)C(=O)Nc2ccc3c(c2)OCO3)OCCCC[C@H](C)Oc2ccc(NC(=O)CCC(F)(F)F)cc2C1=O	x	-5.4	x	x	x	x
Cc1ccc(-c2cnc3c(Cl)c(C)nn3c2)cc1	32.7	57.2*	75.2*	6.0	0.2	10.0
COc1ccccc1NC(=O)COC(=O)C1CC(=O)N(c2ccc3c(c2)OCCO3)C1 (stereo not drawn)	2.1	-7.6	64.1*	x	-0.1	20.0
CC(=O)c1cccc(NC(=O)Nc2ccc(C(=O)N3CCOCC3)cc2)c1	48.6*	x	7.5	-3.1	-0.2	12.1
O=C(c1cccc(C(F)(F)F)c1)N1CCCC1	5.3	-4.4	1.0	-0.6	-0.3	-7.7
SMILES	LMP1 NFkB inh	LGR2 antag	TWEAK Fn14 block	HSP90 refold inh	aDG glyco up	TROY signal inh
COC(=O)C1=C(C)N(c2ccc(Cl)cc2)/C(=C/c2ccc(O)cc2)C1=O	3.9	31.9	57.0*	1.4	0.3	15.7
CCN(CC)c1ccc(-c2nnc(SCC(=O)Nc3ccccc3C#N)n2-c2ccccc2)cc1	7.6	x	74.9*	2.1	0.3	x
O=c1oc2ccc(C#CC3(O)CCCCC3)cc2cc1-n1cc(-c2ccccn2)nn1	9.4	-17.3	58.2*	x	-0.3	40.6
CCc1ccc2cccc3c2c1N=CN3C	7.0	-7.2	86.3*	x	0.2	18.7
COc1ccc2c3c([nH]c2c1)[C@H](CO)N(Cc1ccccc1Cl)CC31CCN(C(C)=O)CC1	x	-11.4	x	x	x	x
CC(=O)O[C@H](CC(=O)O)C[N+](C)(C)C	59.2*	-7.8	-19.3	x	0.4	-14.9
CCN(CC)C(=O)C1=C(C)N(CCCN2CCCC2=O)C(=O)C(CC(=O)NC2CC2)C1 (stereo not drawn)	-4.1	10.2	-10.0	x	0.5	-6.4
C[C@H]1CN([C@@H](C)CO)C(=O)c2cccc(NC(=O)CCCCCC(=O)Nc3ccccc3N)c2O[C@@H]1CN(C)Cc1ccccc1	x	1.4	x	x	x	x
CCSc1nsc(NC(=O)Nc2ccccc2F)n1	2.8	-35.9	-2.4	-1.1	0.1	10.6
COC(=O)Cc1cc(OC)c(OC)cc1Cc1cc(OC)c(OC)cc1CC(=O)OC	4.8	x	7.4	4.0	-0.2	10.9
O=C(CCN1C(=O)S/C(=C\c2ccccc2)C1=O)N1CCCCC1	-11.4	-6.0	-14.6	-0.2	-0.1	-43.8
C[C@H](CO)N1C[C@H](C)[C@H](CN(C)C(=O)Nc2ccc(F)cc2)OCCCC[C@H](C)Oc2ccc(NC(=O)C3CCCCC3)cc2C1=O	x	82.8*	x	x	x	x
COc1ccc(-c2nnc(Sc3nc4ccccc4o3)c3ccccc23)cc1	0.5	-1.7	74.4*	3.1	0.8	-21.5
COC(=O)C1=C(C)NC(C)=C([N+](=O)[O-])C1c1ccccc1C(F)(F)F (stereo not drawn)	54.8*!	-3.6	1.9	-1.1	0.0	-8.6
C[C@H](O)C#Cc1ccc2c(c1)O[C@@H](CN(C)C(=O)CN(C)C)[C@@H](C)CN([C@@H](C)CO)S2(=O)=O	x	7.2	x	x	x	x
O=C(CSc1nnc(-c2ccc(Br)cc2)o1)Nc1cccc(C(=O)O)c1	75.4*	17.1	-29.3	-0.1	-0.1	-68.8
S=C(Nc1ccccc1Cl)Nc1ccc(Cl)cc1Cl	-4.3	-17.3	6.5	-3.3	-0.1	5.0
CC(C)(C)NCC(O)COc1ccccc1C(C)(C)C (stereo not drawn)	10.3	-2.7	-10.4	-1.7	0.8	-6.7
COc1ccc(S(=O)(=O)Nc2ccc3c(c2)C(=O)N([C@@H](C)CO)C[C@@H](C)[C@@H](CN(C)C(=O)NC2CCCCC2)OCCCC[C@H](C)O3)cc1	x	-4.5	x	x	x	x
Cc1ccc(/C=C/C(=O)N2CCN(S(=O)(=O)c3cccs3)CC2)o1	0.0	-6.3	85.7*	-0.3	-0.1	15.9
Cc1ccc(CN2CCC(c3cc(-c4ccc(Cl)cc4)n[nH]3)CC2)cc1	-5.1	19.8	6.2	-0.5	2.8	6.0
Cc1cccc(NC(=O)CNC(=O)CSc2ncccn2)c1C	13.1	-8.5	-7.1	x	-0.1	-18.8
O=C(CCl)Nc1cc(SCC(O)CO)cc([N+](=O)[O-])c1 (stereo not drawn)	25.4	72.7*	10.1	3.6	-0.5	-3.8
CO[C@@H]1CN(C)C(=O)c2ccc(NS(=O)(=O)c3cccc(Cl)c3)cc2OC[C@@H](C)N(C(=O)Cc2cccnc2)C[C@H]1C	x	-14.7	x	x	x	x
CC(=O)Oc1ccc2c(=O)c(-c3nc4ccccc4s3)coc2c1	8.4	16.8	82.7*	-1.1	-0.5	53.4*
CCOC(=O)c1sc(NC(=S)NC(=O)c2ccccc2)nc1C	-31.7	-101.0	-21.2	-1.2	0.1	-24.6
